FEN1 inhibitor – blocks human flap endonuclease 1 | P39748 | Recombinant FEN1 flap cleavage, fluorescence, 15 min | Potency, µM (titrated, usually from 114 µM), usual class: inhibitors | 390,000 tested, 0.35% active | AID 588795; further: nearly all actives have a fitted effect of over 65% in size
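Compounds are tested as a concentration series against 10 nM FEN1; after a 15 min room-temperature preincubation, 50 nM substrate starts cleavage, with plate reads at 0 and 15 min. Normalized responses are fitted by a Hill equation.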
POLB inh – blocks human DNA polymerase beta activity; 340,000 tested, 1.3% active; Pol beta primer extension/strand displacement, fluorescence kinetic; Potency, µM (highest dose often 114 µM), actives largely listed as inhibitors; P06746; AID 485314
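Curves were derived by four-parameter Hill fits of normalized qHTS data. The kinetic fluorescent primer-extension read was taken at 0 and 10 min after 50 nM substrate, following a 15 min room-temperature preincubation of 10 nM enzyme with compounds.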
WRN inhibitor – inhibitors of human WRN helicase; Q14191; WRN helicase unwinding, fluorescent forked duplex, kinetic; Potency, µM (titrated, usually from 114 µM), actives largely listed as inhibitors; 360,000 tested, 0.46% active; further: nearly all actives have a fitted effect of over 55% in size
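Primary qHTS, 1536-well format. 20 nM WRN + compound, 15 min RT; start with 100 nM forked fluorophore/quencher duplex, 2 mM ATP (final); kinetic read ex 525/em 598 nm.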
Pol iota inh – inhibitors of human DNA polymerase iota; Pol iota fluorescent replication assay, 10 min; Potency, µM (highest dose often 115 µM), hits mostly inhibitors; 390,000 tested, 1% active; AID 588590
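Fluorescent replication assay read twice, at 0 min and 10 min after adding 50 nM (final) substrate. Enzyme (10 nM) and compounds were first incubated 15 min at room temperature; enzyme-free buffer wells were negative controls.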
POLH inh – blocks human DNA polymerase eta activity. Q9Y253. recombinant Pol eta, fluorescent DNA replication assay. Potency, µM (series often up to 114 µM), usual class: inhibitors. 390,000 tested, 1.2% active. AID 588591
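Pol eta at 10 nM preincubated with compounds 15 min at room temperature; reaction started with fluorescent substrate (50 nM final) and read kinetically at 0 and 10 min.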
Pol kappa inh – inhibitors of human DNA polymerase kappa | Q9UBT6 | 400,000 tested, 0.53% active | AID 588579 | purified Pol kappa, fluorescent DNA synthesis assay, 10 min | Potency, µM (top dose mostly 107 µM), usual class: inhibitors
Target sequence (Q9UBT6 whole entry, looked up): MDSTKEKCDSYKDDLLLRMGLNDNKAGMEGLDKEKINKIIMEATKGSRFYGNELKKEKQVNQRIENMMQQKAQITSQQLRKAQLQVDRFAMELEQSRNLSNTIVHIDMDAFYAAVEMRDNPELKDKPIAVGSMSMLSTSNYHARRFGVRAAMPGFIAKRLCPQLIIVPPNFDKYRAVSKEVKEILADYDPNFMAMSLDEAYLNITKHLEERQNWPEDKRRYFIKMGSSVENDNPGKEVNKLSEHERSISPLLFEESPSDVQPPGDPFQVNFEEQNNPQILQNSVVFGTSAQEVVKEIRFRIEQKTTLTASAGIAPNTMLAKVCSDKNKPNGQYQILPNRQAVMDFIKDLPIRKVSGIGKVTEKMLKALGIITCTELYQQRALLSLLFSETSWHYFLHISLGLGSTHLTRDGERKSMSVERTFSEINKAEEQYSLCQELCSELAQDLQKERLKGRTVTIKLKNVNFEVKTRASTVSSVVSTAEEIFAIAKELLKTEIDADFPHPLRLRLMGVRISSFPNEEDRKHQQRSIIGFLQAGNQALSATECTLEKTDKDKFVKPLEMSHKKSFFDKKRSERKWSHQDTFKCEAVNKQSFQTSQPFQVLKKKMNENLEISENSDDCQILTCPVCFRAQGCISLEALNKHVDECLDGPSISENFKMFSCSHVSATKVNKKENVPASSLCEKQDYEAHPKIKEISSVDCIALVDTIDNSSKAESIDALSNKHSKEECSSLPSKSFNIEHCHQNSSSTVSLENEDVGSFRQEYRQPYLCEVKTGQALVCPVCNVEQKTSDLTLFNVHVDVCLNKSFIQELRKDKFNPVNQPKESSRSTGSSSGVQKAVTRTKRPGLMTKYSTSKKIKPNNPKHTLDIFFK
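Here, compound and 10 nM enzyme are combined for 15 min at room temperature; adding 50 nM substrate (final) starts DNA synthesis, tracked by fluorescence at 0 and 10 min against buffer-only wells.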
Of the large screens only hits and unclear results are named; the others gave an inactive call; ! = not confirmed by another sample. Hits are enriched below; roughly 2.4% of the tested compounds scored in any of these assays. The call rests on the fitted dose curve; in most records, active means well fitted curve in the direction sought with a large enough effect; inconclusive means small, poorly fitted or top-dose-only effect, or another doubt; inactive means no such curve, though single readings can be large; an effect the other way counts as inactive or inconclusive.

O=C(/C=C/c1ccc(O)cc1)OC[C@H]1O[C@@H](Oc2c(-c3ccc(O)cc3)oc3cc(O)cc(O)c3c2=O)[C@H](O)[C@@H](O)[C@@H]1O	none (no result: FEN1 inhibitor, POLB inh, WRN inhibitor, Pol iota inh, POLH inh)
Cc1ccc(C(=O)Nc2cccc(-c3cnc4ccccc4n3)c2)cc1	none
Cc1ccc(NC(=O)Cn2nnc(-c3nc(-c4ccc(Cl)cc4)no3)c2N)cc1C	none (no result: WRN inhibitor)
c1ccc2c(c1)CC(N1CCN(c3cccc4c3OCCO4)CC1)C2	none (no result: FEN1 inhibitor, WRN inhibitor)
CC(C)c1ccccc1NC(=O)CN(c1ccccc1)S(=O)(=O)N(C)C	none (no result: WRN inhibitor)
C#CCn1c(=O)c2c(nc(/C=C/c3cccc(OC)c3)n2C)n(CCCOP(=O)(O)O)c1=O	none (no result: FEN1 inhibitor, POLB inh, WRN inhibitor, Pol iota inh, POLH inh)
COc1ccc(OC)c(-c2csc(NC(=O)COC(=O)c3ccc(NC(=O)CC#N)cc3)n2)c1	FEN1 inhibitor 79µM, WRN inhibitor inconclusive, Pol iota inh 28µM, POLH inh 20µM, Pol kappa inh 50µM (no result: POLB inh)
O=C(O)CCn1cnc2onc(-c3ccccc3Cl)c2c1=O	POLB inh 22.4µM (no result: WRN inhibitor)
CCN(c1ccc(C)cc1C)S(=O)(=O)c1nnc(NC(=O)c2ccccc2OC)s1	none (no result: WRN inhibitor)
O=C(NNC(=O)c1ccc(NC(=O)c2ccccc2)cc1)Nc1ccccc1	POLB inh 11µM, Pol iota inh 40µM, POLH inh inconclusive, Pol kappa inh inconclusive
COc1ccc(N2CCN(S(=O)(=O)c3ccc(-n4cnnn4)c(C)c3)CC2)cc1	POLB inh 28µM, WRN inhibitor inconclusive, Pol iota inh inconclusive, POLH inh 32µM, Pol kappa inh inconclusive
O=C(CSc1nc(-c2ccccc2)no1)N1CCCCC1	none (no result: WRN inhibitor)
O=C(NNCS(=O)(=O)O)c1ccncc1	none (no result: FEN1 inhibitor, POLB inh, WRN inhibitor, Pol iota inh, POLH inh)
Cc1ccc(NC(=O)CCn2nc(C)c(S(=O)(=O)N3CCCCC3)c2C)cc1Cl	none (no result: WRN inhibitor)
Cc1cc(C)cc(C(=O)NCC(=O)OCC(=O)N2c3ccccc3NC(=O)C2(C)C)c1	POLB inh 14µM
COc1cc(NC(=O)COc2ccccc2Cl)ccc1NC(=O)c1cccs1	Pol iota inh 50.1µM
NS(=O)(=O)c1ccc(CCNC(=O)CCC(=O)c2cccs2)cc1	POLH inh 89.1µM (no result: POLB inh)
COCCNC(=O)CCn1c(=O)c2cc(OC)c(OC)cc2n(CC(=O)Nc2ccccc2OC)c1=O	Pol iota inh inconclusive (no result: WRN inhibitor)
CCC(NC(C)C)C(O)c1ccc(O)c(O)c1 (stereo not given)	FEN1 inhibitor inconclusive, Pol iota inh inconclusive (no result: WRN inhibitor)
Cc1ccc2nc(-c3ccc(N=Nc4cc(S(=O)(=O)O)c5ccccc5c4O)cc3)sc2c1S(=O)(=O)O	FEN1 inhibitor 7.1µM, Pol iota inh 25µM, Pol kappa inh 20µM (no result: POLB inh, WRN inhibitor, POLH inh)
O=C(CSC1=NC(=O)C(c2ccccc2)C(=O)N1)Nc1ccccc1[N+](=O)[O-] (stereo not given)	POLB inh inconclusive, Pol iota inh inconclusive, POLH inh 50.1µM, Pol kappa inh inconclusive
Cn1c2cc(C#N)sc2c2cnn(Cc3ccc(F)cc3)c(=O)c21	none (no result: POLB inh, WRN inhibitor)
CC(=O)[O][Al][O]C(C)=O	none (no result: FEN1 inhibitor, POLB inh, WRN inhibitor, Pol iota inh, POLH inh)
CC(C)OC(=O)c1cc(-c2ccc(C=O)o2)ccc1Cl	POLB inh 20µM, POLH inh inconclusive
CC(C)Sc1nc2sc3c(c2c(=O)n1Cc1ccccc1)CCCC3	Pol iota inh inconclusive (no result: WRN inhibitor)
CNc1nc(-c2ccccc2)c(-c2ccccc2)s1	none (no result: POLB inh, WRN inhibitor, POLH inh)
c1ccc(-c2nnc3sc(Cc4cccs4)nn23)cc1	POLB inh 44.7µM, Pol iota inh inconclusive
COc1c(C)cc(S(=O)(=O)Nc2cccc(-c3ccc(N4CCOCC4)nn3)c2)c(C)c1C	none (no result: WRN inhibitor)
NNc1nc2c(-c3ccc(F)cc3)nnn2c2ccccc12	FEN1 inhibitor 28.2µM, POLB inh inconclusive
Cc1cc(-c2nn3c(-c4ccccc4)nnc3s2)c2ccccc2n1	POLB inh inconclusive, Pol iota inh 79.4µM
Cc1cc(C)c(NC(=O)C(=O)NCC(c2cccnc2)N2CCN(Cc3ccccc3)CC2)c(C)c1 (stereo not given)	none (no result: WRN inhibitor)
CCc1ccc(S(=O)(=O)/N=C2/C=C(Sc3ncn[nH]3)C(=O)c3ccccc32)cc1	FEN1 inhibitor 79µM, WRN inhibitor 20µM, Pol iota inh 1.1µM, POLH inh 6.3µM
CCc1nc2ccc(C(=O)NCCc3ccc(OC)cc3OC)cc2nc1CC	none (no result: WRN inhibitor)
COc1ccc(C(=O)CSc2nnc(-c3cc(C)on3)o2)cc1	POLB inh 11µM
